From PubChem
Sampled rows, rich in hits. Any-hit rate of the full collection: about 2.5%.
AF4-AF9 inh – inhibitors of human MLL-AF4/AF9 interaction | AlphaScreen, biotin-AF4 peptide binding to FLAG-AF9 | 0.47% of 350,000 active | AID 651704 | inhibition, % at 10 µM;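 active = every replicate reaching a set inhibition limit, whatever the replicate mean, cut at about 25% in these data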;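 note: 0% = plate neutral control median and 100% = total signal loss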
RAD52 anneal inh – RAD52 (human) annealing inhibition. recombinant RAD52 DNA annealing, FRET fluorescence. AID 651710. P43351. inhibition, % at 18.7 µM. 0.46% of 360,000 active;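 active = every replicate showing at least 50% inhibition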
Target sequence (P43351 whole entry, looked up): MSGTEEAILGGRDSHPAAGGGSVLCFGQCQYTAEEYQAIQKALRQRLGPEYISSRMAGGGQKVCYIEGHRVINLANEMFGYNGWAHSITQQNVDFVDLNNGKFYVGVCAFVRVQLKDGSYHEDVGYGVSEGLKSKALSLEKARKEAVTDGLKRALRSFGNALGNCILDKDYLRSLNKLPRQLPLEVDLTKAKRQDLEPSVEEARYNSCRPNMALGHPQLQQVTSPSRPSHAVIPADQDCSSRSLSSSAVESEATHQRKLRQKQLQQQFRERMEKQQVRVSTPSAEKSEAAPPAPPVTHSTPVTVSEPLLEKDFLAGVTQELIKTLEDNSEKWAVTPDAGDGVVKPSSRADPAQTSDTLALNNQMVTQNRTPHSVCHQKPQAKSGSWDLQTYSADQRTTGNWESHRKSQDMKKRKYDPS
CASP6 VEID inh – inhibitors of human caspase-6; P55212; purified caspase-6, Z-VEID-R110 cleavage fluorescence; inhibition, % at 12.5 µM; 0.53% of 350,000 active; AID 686996;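 active = mean inhibition across replicates at least about 35%, with every replicate also reaching that limit, limit read from the data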;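 note: 0% = median of neutral control wells and 100% = no fluorescence left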
Ecoli rRNA inh – selective bacterial rRNA inhibition in E. coli; E. coli WT GFP vs humanized-ribosome RFP mutants, fluorescence, 24 h; stronger effect = lower value; DMSO median 0, no signal -100; GFP signal change (wild-type ribosome), % (no concentration beside the values); 1.6% of 350,000 active;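 active = significant combined selectivity score with lowered wild-type GFP, culture density cut under 30%, mutant RFP and density less affected; inactive = any of these conditions unmet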
NSD2 HMT inh – NSD2 (human) methyltransferase inhibition. NSD2 peptide methylation, AlphaScreen, 120 min. inhibition, % at 12.5 µM. 0.54% of 310,000 active. O96028; in the data active = inhibition above about 50%
An asterisk follows results filed as active; i = inactive; ? = inconclusive; . = no result given; ! = repeats disagree.

SMILES	AF4-AF9 inh	RAD52 anneal inh	CASP6 VEID inh	Ecoli rRNA inh	NSD2 HMT inh
CC(C)(C)CC(C)(C)N=C1Nc2ccccc2NC12C[C@H]1CCC(=O)N3CC[C@@H](C2)[C@@H]13 (some centres undefined)	28*	-4	4	5	.
COc1cccc(CN2C[C@@H]3N[C@H](C2)C3c2ccc(-c3cccc(C#N)c3)cc2)c1 (some centres undefined)	19	55*	1	-60	.
CC1CCC2(CC1)NC(=O)N(CC(=O)N1CCN(C(=O)c3ccco3)CC1)C2=O (centres undefined)	1	-7	7	.	-3
OC1(c2ccccc2F)CCN(Cc2nnnn2Cc2ccc(F)cc2)CC1	-3	-8	.	-21*	-4
COc1ccc2c3c([nH]c2c1)[C@H](CO)N(Cc1cccc(F)c1)CC31CCN(C(C)=O)CC1	-4	-83	-1	5	.
COCCCNC(=O)C[C@H]1C[C@H](C(=O)N2CCCCC2)[C@@]2(CCc3ccccc3)c3[nH]c4cc(-c5ccco5)ccc4c3CCN2C1=O	8	-10	-1	20	.
COc1ccc(S(=O)(=O)/N=C2/NC(=O)/C(=C/c3ccco3)S2)cc1	-5	-135	62*	-6	26
CC(=O)Nc1nc(NC(=O)C(Cl)(Cl)Cl)n(-c2ccccc2)n1	7	-22	-1	-23*	48
O=C(C1CCCC1)N1C[C@@H]2N[C@H](C1)C2c1ccc(/C=C/c2ccccc2)cc1 (some centres undefined)	10	58*	-3	-57	.
C[C@@H]1CN([C@@H](C)CO)C(=O)c2cc(-c3cccnc3)cnc2O[C@@H]1CN(C)C(=O)C1CCOCC1	0	4	2	4	.
CCN1/C(=C/c2ccc3cc(C)ccc3[n+]2CC)Sc2ccccc21	17	i	1	88	45
O=C(O)c1cc(-c2ccc(-c3c(-c4ccc5c(c4)OCO5)noc3-c3ccsc3)cc2)nc2ccccc12	1	-4	37*	-12	.
CCOC(=O)c1[nH]c2ccccc2c1NC(=O)NC(C)C	-3	-3	-1	22	1
COc1ccccc1NS(=O)(=O)c1cccc(-n2c(O)c(C=Nc3ccccc3C(=O)O)c3ccccc3c2=O)c1	1	-17	10	-25*	.
COC(=O)c1ccc(=O)c2nc3/c(=C/O)c(O)cc(=O)c3[nH]c12	-4	5	66*	-13	.
CC(=O)N1C[C@H]2[C@@H](c3ccccc31)[C@@H](CO)N2C(=O)Nc1ccc(F)cc1	-2	3	0	2	.
O=[N+]([O-])c1cc(O)c2ncccc2c1	-4	-17	47*	-41	22
O=C(c1ccc(F)cc1)N1C[C@@H]2N[C@H](C1)C2c1ccc(/C=C/c2ccccc2)cc1 (some centres undefined)	?	65*	0	-62	.
COc1ccc(NC(=O)c2ccc(-c3ccc([N+](=O)[O-])cc3)o2)cc1OC	2	-12	-1	-42*	0
COC(=O)C[C@H]1CC[C@@H]2[C@H](COc3ccc(NS(=O)(=O)c4ccccc4Cl)cc3C(=O)N2C)O1	-5	18	-2	1	.
CCN1[C@@H]2Cn3c(ccc(/C=C/c4ccccc4)c3=O)[C@H]1[C@@H](C(=O)NC1Cc3ccccc3C1)[C@@H]2CO	-72	-30	1	-5	.
COC(=O)C1=C(C)N(Cc2ccc(F)cc2)C(=S)NC1c1cccc(OC)c1 (centres undefined)	.	-8	-4	-22*	.
Cc1csc(SCC(=O)NCCc2ccc(Cl)cc2)n1	-43	-5	0	-20	-2
COc1ccc(S(=O)(=O)N2CCOC2CNC(=O)C(=O)NCCc2c[nH]c3ccccc23)cc1 (centres undefined)	2	-19	-1	-1	.
COc1ccc2c3c([nH]c2c1)[C@H](CO)NCC31CCN(C(=O)Nc2ccc(F)cc2)CC1	.	.	.	-3	.
SMILES	AF4-AF9 inh	RAD52 anneal inh	CASP6 VEID inh	Ecoli rRNA inh	NSD2 HMT inh
CCCCn1c(N)c(Sc2ccc(Cl)cc2)c(=O)[nH]c1=O	-2	-3	0	-21*	-1
CN(C)c1ccc(/C=C/c2cccc[n+]2[O-])cc1	4	-216	0	-9	2
CCCN1[C@H](C(=O)N[C@@H](C)c2ccccc2)[C@@H](CO)[C@@H]2Cn3c(ccc(-c4ccccc4)c3=O)[C@@H]21	3	0	1	-16	.
CCOc1c2ccc(C(=O)NCCc3ccc(C)cc3)cc2nn1CC	-18	-13	2	-24*	.
COCC(=O)OC1CCn2c1nc1c2C(=O)C(C)=C(NC(C)=O)C1=O (centres undefined)	-7	28	99*	19	.
O=C(O)c1cccc(NC(=O)c2ccc(COc3ccc(Cl)cc3)cc2)c1	-15	-21	-9	2	2
O=C(CN1c2ccccc2Sc2ccccc21)N/N=C/c1ccc([N+](=O)[O-])cc1	4	0	1	-24*	-3
